High-throughput results from PubChem.
HEK293 tox: HEK 293 cell cytotoxicity | HEK 293 viability, ATP luminescence (CellTiter-Glo), 48-72 h | Potency, µM (titrated, usually from 115 µM), without a hit: at the top dose activity change, negative = cytotoxicity, actives largely listed as inhibitors | actives 6.6% (n = 94,000); note: % is set by controls: 0 for no effect and ±100 for the full control effect; nearly all actives have a fitted effect of over 60% in size
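HEK 293 seeded at 250 cells/well receive compound via pintool. After 48 or 72 hr at 37 degree Celsius, 5% CO2 and 95% humidity, CellTiter-Glo is dispensed and luminescence read following 10 min at room temperature.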
FLuc inh-1: Photinus pyralis luciferase inhibition | P08659 | purified P. pyralis luciferase, luminescence, biochemical | Potency, µM (doses to about 115 µM), hits mostly inhibitors | actives 2.5% (n = 76,000); note: % is set by controls: 0 for no effect and ±100 for the full control effect; nearly all actives have a fitted effect of over 65% in size
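Luminescence read by CCD imager after adding enzyme (10nM final) to wells holding compound, titrated in qHTS. Substrates 10uM each D-luciferin and ATP; buffer 50mM Tris acetate pH 7.5, 10mM Mg acetate, Tween-20, BSA.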
NIH3T3 tox: cytotoxic compounds in NIH 3T3 cells; NIH 3T3 viability, CellTiter-Glo ATP luminescence, 48-72 h; Potency, µM (highest dose often 96.7 µM), inactives show at the top dose activity change, negative = cytotoxicity, hits mostly inhibitors; actives 4.3% (n = 94,000); note: % is set by controls: 0 for no effect and ±100 for the full control effect; nearly all actives have a fitted effect of over 55% in size
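Luminescent ATP readout (CellTiter-Glo, 10 min RT) after 48 or 72 hr compound exposure of NIH 3T3 cells seeded at 400 cells/well in 1536-well format; quantitative HTS.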
hNpr1 antagonist: antagonists of human natriuretic peptide receptor Npr1. P16066. HEK293 hNpr1 GloSensor cGMP, ANP-stimulated luminescence. Potency, µM (top dose mostly 46.3 µM), without a hit: at the top dose activity change, negative = inhibition, most hits filed as inhibitors. actives 1.6% (n = 76,000). AID 1347048; calls by dose curve; note: % is set by controls: 0 for no effect and ±100 for the full control effect; nearly all actives have a fitted effect of over 60% in size
Target sequence (P16066 whole entry, looked up): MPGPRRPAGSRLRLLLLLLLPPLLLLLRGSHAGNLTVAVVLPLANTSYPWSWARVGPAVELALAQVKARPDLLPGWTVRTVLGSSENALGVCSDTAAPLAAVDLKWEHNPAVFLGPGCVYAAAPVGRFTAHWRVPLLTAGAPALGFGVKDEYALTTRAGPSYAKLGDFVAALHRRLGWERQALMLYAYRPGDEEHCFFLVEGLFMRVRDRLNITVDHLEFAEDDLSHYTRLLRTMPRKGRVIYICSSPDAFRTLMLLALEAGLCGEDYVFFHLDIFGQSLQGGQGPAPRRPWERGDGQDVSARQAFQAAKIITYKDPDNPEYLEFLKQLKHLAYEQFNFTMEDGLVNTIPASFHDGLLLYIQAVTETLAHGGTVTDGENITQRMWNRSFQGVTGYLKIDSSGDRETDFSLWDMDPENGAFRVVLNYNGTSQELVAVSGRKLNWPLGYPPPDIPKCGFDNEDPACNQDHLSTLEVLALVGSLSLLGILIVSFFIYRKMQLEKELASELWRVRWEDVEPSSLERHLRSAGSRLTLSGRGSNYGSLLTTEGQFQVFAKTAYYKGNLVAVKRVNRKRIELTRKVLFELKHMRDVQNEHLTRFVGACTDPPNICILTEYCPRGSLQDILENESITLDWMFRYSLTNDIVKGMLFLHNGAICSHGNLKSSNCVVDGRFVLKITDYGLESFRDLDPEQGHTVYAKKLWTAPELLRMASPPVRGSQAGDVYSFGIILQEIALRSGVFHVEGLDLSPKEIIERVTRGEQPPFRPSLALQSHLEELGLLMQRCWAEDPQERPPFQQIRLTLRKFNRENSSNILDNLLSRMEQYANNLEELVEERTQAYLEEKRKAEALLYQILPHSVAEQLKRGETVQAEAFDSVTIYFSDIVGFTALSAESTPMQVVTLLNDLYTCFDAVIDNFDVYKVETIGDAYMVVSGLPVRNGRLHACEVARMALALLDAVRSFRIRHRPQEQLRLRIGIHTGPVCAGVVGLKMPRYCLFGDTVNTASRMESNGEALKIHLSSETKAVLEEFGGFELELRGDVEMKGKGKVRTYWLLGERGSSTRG
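HEK293 cells stably expressing human Npr1 and cGMP GloSensor pGS-40F, loaded 2 h with 2% GloSensor reagent, given compound 30 min at room temperature. Luminescence read before and 20 min after 0.1 nM hNppA.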
GPT2 inh: blocks human glutamate pyruvate transaminase 2; actives 0.25% (n = 100,000); Potency, µM (series often up to 57.7 µM), for inactives: at the highest dose activity change, negative = inhibition, hits mostly inhibitors; Recombinant GPT2, coupled pyruvate oxidase/HRP Amplex Red fluorescence; Q8TD30; note: % is set by controls: 0 for no effect and ±100 for the full control effect; nearly all actives have a fitted effect of over 60% in size
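Fluorescence of coupled pyruvate oxidase/HRP/Amplex Red system (50uM Amplex, 30 min, dark) reports pyruvate formed by GPT2. Enzyme reaction: 10ng/uL GPT2, 2mM L-alanine, 250uM a-KG, 30 min room temperature, pH 7.5; 50uM AOA control.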
FLuc SDR no ATP: stabilizes firefly luciferase without ATP; shares compounds with FLuc inh-1; Purified FLuc-C-HiBiT, Nano-Glo HiBiT luminescence, no ATP; Potency, µM (top dose mostly 32.7 µM), for inactives: at the highest dose activation (signal gain), actives largely listed as activators; actives 7.8% (n = 1,300); note: nearly all actives have a fitted effect of over 55% in size
FLuc SDR ATP: binders stabilizing firefly luciferase, plus ATP; shares compounds with FLuc inh-1; purified FLuc-C-HiBiT + ATP, HiBiT complementation luminescence; Potency, µM (highest dose often 32.7 µM), for the others: at the highest dose activation (gain of signal), actives largely listed as activators; actives 8.7% (n = 1,300);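 note: signal reports ligand binding via conformational change of the enzyme rather than luciferase catalysis; % of control where 0% means no effect; nearly all actives have a fitted effect of over 55% in size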
FLuc inh-2: inhibitors of firefly luciferase enzymatic activity; shares compounds with FLuc inh-1; AID 1963320; actives 42% (n = 1,300); purified FLuc-C-HiBiT enzyme, luciferin luminescence; Potency, µM (top dose mostly 32.7 µM), for inactives: top-dose activity change, negative = inhibition, hits mostly inhibitors; note: % is set by controls: 0 for no effect and ±100 for the full control effect; nearly all actives have a fitted effect of over 70% in size
* = called active by the depositor; i = inactive; ? = inconclusive; . = no result shown; [ ] = dose if it differs, or a comment. An excerpt weighted towards active compounds, which were near 10% of everything screened. Unless noted, calls come from the whole dose curve; as a rule, active = well fitted curve in the direction sought with a large enough effect; inconclusive = small, poorly fitted or top-dose-only effect, or another doubt; inactive = no such curve, though single readings can be large; an effect the other way counts as inactive or inconclusive. Potency is the fitted concentration of half-maximal effect.

SMILES	HEK293 tox	FLuc inh-1	NIH3T3 tox	hNpr1 antagonist	GPT2 inh	FLuc SDR no ATP	FLuc SDR ATP	FLuc inh-2
COCC1(C(=O)N2CCN(C)C3(CCNC(=O)CC3)C2)CCC1 (stereo unspecified)	i	i	3%	4%	?	.	.	.
Cc1cc(=O)n(CC(=O)Nc2ccc(Cl)cc2)c(N2CCc3ccccc3C2)n1	?	i	?	-16%	i	.	.	.
COCCNc1cc(-c2ccc3ccccc3n2)c2cc[nH]c2n1	?	10µM*	?	-19%	i	13%	17%	?
c1ccc(OCc2noc(-c3ccc(NC4CCSC4)nc3)n2)cc1 (stereo unspecified)	?	?	?	-12%	i	.	.	.
Cc1ccc2nc(-c3ccc(NC(=O)CSc4nnc(C)s4)cc3)sc2c1	.	.	.	.	.	16%	15%	0.62µM*
CC(=O)N1CCC2(CC1)CC(c1cccc(C(F)(F)F)c1)=NO2	-6%[172 µM]	.	-10%[138 µM]	.	.	.	.	.
O=C(Nc1nc2c(F)cccc2s1)c1ccc2c(c1)OCCO2	.	.	.	.	.	9.9µM*	?	0.5µM*
CC(C)C(=O)N1CCC2(CCNC(=O)CC2)CC1	1%	i	-1%	1%	i	.	.	.
COc1ccc(CCNC(=O)C2CCCN(c3nc4c(C)cc(C)cc4s3)C2)cc1OC (stereo unspecified)	.	.	.	.	.	17%	20%	?
CN(C)S(=O)(=O)N1CCC(Oc2ccc(C(=O)NCCc3ccncc3)cc2)CC1	?	i	?	-13%	i	.	.	.
CC1=C[C@@H](CNC(=O)Cn2cnnn2)[C@H](C(C)C)C[C@H]1Cc1nc2ccccc2[nH]1	?	i	-23%[138 µM]	-26%[70.6 µM]	-10%[88.5 µM]	.	.	.
COC[C@@]12CC[C@@H](N3CCOCC3)C[C@H]1CCN(Cc1cnc(N(C)C)nc1)C2	-24%	i	-18%	0%	5%	.	.	.
CCCc1cc2c(N3CCN(C4=NCC(C)(C)S4)CC3)ncnc2s1	.	.	.	.	3%	.	.	.
COCCNC(=O)c1cc(-c2ccc(OC)cc2)nc2c1c(C1CCCN1)nn2C (stereo unspecified)	-25%	.	?	.	i	.	.	.
CCOC(=O)N1CCc2c(sc(NCc3cccs3)c2C(=O)Nc2ccc(OC)cc2OC)C1	.	.	.	.	.	6%	?	3.1µM*
CC(=O)NCCC(=O)N1CCOc2c(O)cc(-c3cccc(Cl)c3)cc2C1	?	i	-29%	4%	1%	.	.	.
C[C@@H]1C(=O)O[C@H]2[C@H]1CC[C@@]1(C)Cc3sc(NCc4ccccc4)nc3[C@@H](C)[C@H]21	?	3.5µM*	?	?	-30%[88.5 µM]	?	17%[49.3 µM]	7.2µM*
c1cnc2nc(C3CCNC3)[nH]c2c1 (stereo unspecified)	-13%[230 µM]	i	-4%[174 µM]	0%[70.6 µM]	4%[88.5 µM]	.	.	.
O=C(NCc1ccccc1Cl)c1ccc(CN2C(=O)NC3(CCOCC3)C2=O)cc1	-22%	i	-19%	-23%	i	.	.	.
Cc1ccc(-n2ncc3c(N4CCC(C)CC4)ncnc32)cc1C	.	.	.	.	.	22%	?	5µM*
CS(=O)(=O)NCC(=O)N1CCCCCNC(=O)CC1c1ccccc1 (stereo unspecified)	?	i	2%	1%	i	.	.	.
Cc1ccc(C2Cn3nnc(C(=O)N4CCC(C(=O)NCc5ccccn5)CC4)c3CO2)cc1 (stereo unspecified)	-4%	11µM*	i	-4%	i	11%	?	?
O=C(NCc1ccccc1)Nc1cccc(-c2nnc3n2CCCC3)c1	?	i	-14%	-3%	i	.	.	.
COCCN1CCNc2cc(Nc3cccc(OC)c3)ncc2C1	?	7.1µM*	?	5%[70.6 µM]	4%[88.5 µM]	20%[49.3 µM]	14%[49.3 µM]	?
CCCCn1c(=O)c(C(=O)NCCc2ccc(F)cc2)nc2cccnc21	?	.	?	.	i	.	.	.
SMILES	HEK293 tox	FLuc inh-1	NIH3T3 tox	hNpr1 antagonist	GPT2 inh	FLuc SDR no ATP	FLuc SDR ATP	FLuc inh-2
Cc1ccc(-n2ncc3c(N4CCCCC4)nc(NCCCO)nc32)cc1	.	.	.	.	.	10%	7%	-10%
CN1CCOc2c(C(=O)NCc3cnn(C)c3)cc(-c3ccccc3O)cc21	-22%[172 µM]	i	?	-4%[70.6 µM]	-10%[88.5 µM]	.	.	.
Cc1cc(CNC(=O)CC2C=CS(=O)(=O)C2)c2[nH]c(-c3ccccc3)c(C)c2c1 (stereo unspecified)	45µM*	6.3µM*	40µM*	-21%	-5%	21%	13%	?
COc1ccccc1-c1cc(-c2cccnc2)nc2c(C)noc12	-23%[172 µM]	i	?	2%[70.6 µM]	-6%[88.5 µM]	.	.	.
Cc1ccc(NC(=O)Cn2c(-c3ccccc3)nc(C)cc2=O)cc1	?	i	?	-18%	i	.	.	.
CN(C)c1cccc(C(=O)Nc2ccc3c(N4CCOCC4)ncnc3c2)c1	?	13µM*	-66%	-14%	-10%	27%	?	?
COc1ccc(-c2noc(Nc3ccc(C)c(C)c3)n2)cc1	40µM*	8.9µM*	?	-19%	i	20%	12%	?
CN1C(=O)CC(C(=O)O)C12CCN(Cc1cc(Cl)ccc1F)CC2 (stereo unspecified)	i	i	0%	-3%	-25%	.	.	.
O=C(c1ccccc1)N1CCC(c2nc(C3CCOCC3)no2)C1 (stereo unspecified)	8%	i	i	0%	-3%	.	.	.
NCCC1CCN(C(=O)Nc2cc(F)cc(F)c2)CC1	-1%	i	-7%	3%	-9%	.	.	.
Cc1c(NS(C)(=O)=O)cccc1-c1nc2ccccc2s1	.	.	.	.	.	29%	21%	?
COCC1(c2nc(-c3ccc(C(N)=O)cc3)nn2-c2ccc(OC)cc2)CC1	i	i	-8%	-3%	4%[11.5 µM]	.	.	.
Cc1ccc(-c2cc3c(=O)n(CCNC(=O)c4cccc5[nH]ccc45)ccn3n2)cc1C	35µM*	5.6µM*	32µM*	-15%	i	23%	15%	7.9µM*
CN1c2cc(C(=O)Nc3cccc(F)c3)ccc2C(=O)N2CCCCCC21 (stereo unspecified)	?	8.9µM*	?	-28%	i	12%	14%	?
Cc1cnc(C(=O)N[C@@H]2CCC[C@@H]2C(=O)NCc2ccc(OC(F)(F)F)cc2)cn1	-12%	i	-11%	-13%	-1%	.	.	.
OCc1ccnc(-c2ccc(-c3ccn[nH]3)cc2)c1	0%	10µM*	-14%	5µM*	-4%	23%	?	?
CN1C(=O)c2cccn2CC1CNC(=O)c1cn[nH]c1-c1ccc(F)cc1 (stereo unspecified)	i	i	i	0%	-2%	.	.	.
C[C@@H]1C(=O)O[C@H]2[C@H]1CC[C@@]1(C)Cc3sc(Nc4cccnc4)nc3[C@@H](C)[C@H]21	-5%[172 µM]	0.79µM*	-22%[174 µM]	16µM*	-8%[88.5 µM]	1µM*	?	0.45µM*
